{"source": "PubChem BioAssay AID1159580", "about": "(chemical genetic matrix, 2015)", "assay": "chemical genetic growth profiling, strain panel (AID 1159580);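 also: tested at 20 µM; growth read once vehicle control cultures reached saturation at 30 °C; 1 = growth at the plate median or of vehicle wells; lower values mean less growth of the strain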", "settings": "growth OD", "note": "Values joined by “and” are separate entries in the source; they are usually repeats but may differ in a detail not shown here. Identical values can stand only once. Hit rate of the full screen: of about 5,500 compounds, about 2,000 (36%) were called active. Inconclusive results (about 18%) are left out. This is one part of the list. A number with no mark means an inactive call. Rule as the data show it: active = normalized growth mostly below about 0.91 (no sharp cut-off); inconclusive = no clear call, values can overlap the other calls; inactive = mostly above about 0.92."}
{"smiles": "Nc1c2c(nc3ccccc13)CCCC2", "values": [{"measurement": "normalized growth", "setting": "S. cerevisiae deletion strains, locus YKL068W, hits give low values", "result": 1.01}, {"measurement": "normalized growth", "setting": "S. cerevisiae deletion strains, locus YKL085W, strain MDH1 (second series), hits give low values", "result": 1.01}, {"measurement": "normalized growth", "setting": "S. cerevisiae deletion strains, locus YKL085W, strain MDH1, hits give low values", "result": 1.01}, {"measurement": "normalized growth", "setting": "S. cerevisiae deletion strains, locus YKL160W, strain elf1, hits give low values", "result": 1.01}, {"measurement": "normalized growth", "setting": "S. cerevisiae deletion strains, locus YKL190W, strain CNB1, hits give low values", "result": 1.02}, {"measurement": "normalized growth", "setting": "S. cerevisiae deletion strains, locus YKR001C, strain vps1, hits give low values", "result": 0.998}, {"measurement": "normalized growth", "setting": "S. cerevisiae deletion strains, locus YKR026C, strain gcn3, hits give low values", "result": 0.986}, {"measurement": "normalized growth", "setting": "S. cerevisiae deletion strains, locus YKR091W, strain srl3, hits give low values", "result": 0.994}, {"measurement": "normalized growth", "setting": "S. cerevisiae deletion strains, locus YLL001W, strain dnm1, hits give low values", "result": 0.989}, {"measurement": "normalized growth", "setting": "S. cerevisiae deletion strains, locus YLL026W, hits give low values", "result": 0.99}, {"measurement": "normalized growth", "setting": "S. cerevisiae deletion strains, locus YLL041C, strain sdh2, hits give low values", "result": 0.982}, {"measurement": "normalized growth", "setting": "S. cerevisiae deletion strains, locus YLR027C, strain aat2, hits give low values", "result": 0.984}, {"measurement": "normalized growth", "setting": "S. cerevisiae deletion strains, locus YLR039C, strain RIC1, hits give low values", "result": 1.09}, {"measurement": "normalized growth", "setting": "S. cerevisiae deletion strains, locus YLR058C, strain SHM2, hits give low values", "result": 1.02}, {"measurement": "normalized growth", "setting": "S. cerevisiae deletion strains, locus YLR102C, strain apc9, hits give low values", "result": 1.01}, {"measurement": "normalized growth", "setting": "S. cerevisiae deletion strains, locus YLR113W, strain HOG1, hits give low values", "result": 1.02}, {"measurement": "normalized growth", "setting": "S. cerevisiae deletion strains, locus YLR221C, strain rsa3, hits give low values", "result": 0.963}, {"measurement": "normalized growth", "setting": "S. cerevisiae deletion strains, locus YLR258W, strain gsy2, hits give low values", "result": 1}, {"measurement": "normalized growth", "setting": "S. cerevisiae deletion strains, locus YLR262C, strain YPT6 (second series), hits give low values", "result": 1.01}, {"measurement": "normalized growth", "setting": "S. cerevisiae deletion strains, locus YLR262C, strain YPT6, hits give low values", "result": 1.1}, {"measurement": "normalized growth", "setting": "S. cerevisiae deletion strains, locus YLR268W, strain sec22, hits give low values", "result": 1.01}, {"measurement": "normalized growth", "setting": "S. cerevisiae deletion strains, locus YLR320W, strain mms22, hits give low values", "result": 0.947}, {"measurement": "normalized growth", "setting": "S. cerevisiae deletion strains, locus YLR330W, strain CHS5, hits give low values", "result": 1.01}, {"measurement": "normalized growth", "setting": "S. cerevisiae deletion strains, locus YLR342W, strain FKS1 (second series), hits give low values", "result": 1}, {"measurement": "normalized growth", "setting": "S. cerevisiae deletion strains, locus YLR342W, strain FKS1, hits give low values", "result": 0.999}, {"measurement": "normalized growth", "setting": "S. cerevisiae deletion strains, locus YLR357W, strain rsc2, hits give low values", "result": 0.994}, {"measurement": "normalized growth", "setting": "S. cerevisiae deletion strains, locus YLR370C, strain arc18, hits give low values", "result": 1.01}, {"measurement": "normalized growth", "setting": "S. cerevisiae deletion strains, locus YLR371W, strain rom2, hits give low values", "result": 1.03}, {"measurement": "normalized growth", "setting": "S. cerevisiae deletion strains, locus YLR384C, strain iki3, hits give low values", "result": 0.99}, {"measurement": "normalized growth", "setting": "S. cerevisiae deletion strains, locus YLR418C, strain cdc73, hits give low values", "result": 1.03}, {"measurement": "normalized growth", "setting": "S. cerevisiae deletion strains, locus YML016C, strain PPZ1, hits give low values", "result": 1.01}, {"measurement": "normalized growth", "setting": "S. cerevisiae deletion strains, locus YML032C, strain rad52, hits give low values", "result": 1.01}, {"measurement": "normalized growth", "setting": "S. cerevisiae deletion strains, locus YML120C, strain ndi1, hits give low values", "result": 1}, {"measurement": "normalized growth", "setting": "S. cerevisiae deletion strains, locus YML124C, strain tub3, hits give low values", "result": 1.02}, {"measurement": "normalized growth", "setting": "S. cerevisiae deletion strains, locus YMR058W, strain fet3, hits give low values", "result": 0.979}, {"measurement": "normalized growth", "setting": "S. cerevisiae deletion strains, locus YMR078C, strain ctf18, hits give low values", "result": 1.02}, {"measurement": "normalized growth", "setting": "S. cerevisiae deletion strains, locus YMR125W, strain sto1, hits give low values", "result": 1.01}, {"measurement": "normalized growth", "setting": "S. cerevisiae deletion strains, locus YMR129W, hits give low values", "result": 0.99}, {"measurement": "normalized growth", "setting": "S. cerevisiae deletion strains, locus YMR205C, strain PFK2, hits give low values", "result": 1.01}, {"measurement": "normalized growth", "setting": "S. cerevisiae deletion strains, locus YMR223W, strain ubp8, hits give low values", "result": 1.01}, {"measurement": "normalized growth", "setting": "S. cerevisiae deletion strains, locus YMR231W, strain pep5, hits give low values", "result": 0.976}, {"measurement": "normalized growth", "setting": "S. cerevisiae deletion strains, locus YMR263W, strain SAP30, hits give low values", "result": 1.01}, {"measurement": "normalized growth", "setting": "S. cerevisiae deletion strains, locus YMR307W, strain GAS1, hits give low values", "result": 0.999}, {"measurement": "normalized growth", "setting": "S. cerevisiae deletion strains, locus YNL067W, strain RPL9B, hits give low values", "result": 0.998}, {"measurement": "normalized growth", "setting": "S. cerevisiae deletion strains, locus YNL071W, strain lat1, hits give low values", "result": 1}, {"measurement": "normalized growth", "setting": "S. cerevisiae deletion strains, locus YNL128W, strain TEP1, hits give low values", "result": 1.01}, {"measurement": "normalized growth", "setting": "S. cerevisiae deletion strains, locus YNL153C, strain GIM3, hits give low values", "result": 0.994}, {"measurement": "normalized growth", "setting": "S. cerevisiae deletion strains, locus YNL175C, strain NOP13, hits give low values", "result": 0.99}, {"measurement": "normalized growth", "setting": "S. cerevisiae deletion strains, locus YNL183C, strain NPR1, hits give low values", "result": 0.954}, {"measurement": "normalized growth", "setting": "S. cerevisiae deletion strains, locus YNL197C, strain WHI3, hits give low values", "result": 1.01}, {"measurement": "normalized growth", "setting": "S. cerevisiae deletion strains, locus YNL209W, strain ssb2, hits give low values", "result": 1.01}, {"measurement": "normalized growth", "setting": "S. cerevisiae deletion strains, locus YNL224C, strain SQS1, hits give low values", "result": 0.995}, {"measurement": "normalized growth", "setting": "S. cerevisiae deletion strains, locus YNL233W, strain BNI4, hits give low values", "result": 0.999}, {"measurement": "normalized growth", "setting": "S. cerevisiae deletion strains, locus YNL248C, strain rpa49, hits give low values", "result": "0.84 (active)"}, {"measurement": "normalized growth", "setting": "S. cerevisiae deletion strains, locus YNL250W, strain rad50, hits give low values", "result": 1.03}, {"measurement": "normalized growth", "setting": "S. cerevisiae deletion strains, locus YNL271C, strain bni1, hits give low values", "result": 1.02}, {"measurement": "normalized growth", "setting": "S. cerevisiae deletion strains, locus YNL298W, strain CLA4, hits give low values", "result": 1.02}, {"measurement": "normalized growth", "setting": "S. cerevisiae deletion strains, locus YNL307C, strain MCK1, hits give low values", "result": 1.02}, {"measurement": "normalized growth", "setting": "S. cerevisiae deletion strains, locus YNL322C, strain KRE1 (second series), hits give low values", "result": 1.01}, {"measurement": "normalized growth", "setting": "S. cerevisiae deletion strains, locus YNL322C, strain KRE1, hits give low values", "result": 1.01}, {"measurement": "normalized growth", "setting": "S. cerevisiae deletion strains, locus YNR049C, strain mso1, hits give low values", "result": 0.975}, {"measurement": "normalized growth", "setting": "S. cerevisiae deletion strains, locus YNR052C, strain pop2, hits give low values", "result": 1}, {"measurement": "normalized growth", "setting": "S. cerevisiae deletion strains, locus YOL006C, strain TOP1, hits give low values", "result": 1.05}, {"measurement": "normalized growth", "setting": "S. cerevisiae deletion strains, locus YOL012C, strain htz1", "result": 0.82}, {"measurement": "normalized growth", "setting": "S. cerevisiae deletion strains, locus YOL147C, strain pex11, hits give low values", "result": 1.01}, {"measurement": "normalized growth", "setting": "S. cerevisiae deletion strains, locus YOR001W, strain rrp6, hits give low values", "result": 0.925}, {"measurement": "normalized growth", "setting": "S. cerevisiae deletion strains, locus YOR061W, strain CKA2, hits give low values", "result": 1.02}, {"measurement": "normalized growth", "setting": "S. cerevisiae deletion strains, locus YOR069W, strain VPS5, hits give low values", "result": 1.01}, {"measurement": "normalized growth", "setting": "S. cerevisiae deletion strains, locus YOR070C, strain gyp1, hits give low values", "result": 0.975}, {"measurement": "normalized growth", "setting": "S. cerevisiae deletion strains, locus YOR080W, strain dia2, hits give low values", "result": 0.969}, {"measurement": "normalized growth", "setting": "S. cerevisiae deletion strains, locus YOR083W, strain WHI5 (second series), hits give low values", "result": 0.962}, {"measurement": "normalized growth", "setting": "S. cerevisiae deletion strains, locus YOR083W, strain WHI5, hits give low values", "result": 0.994}, {"measurement": "normalized growth", "setting": "S. cerevisiae deletion strains, locus YOR106W, strain vam3, hits give low values", "result": 0.997}, {"measurement": "normalized growth", "setting": "S. cerevisiae deletion strains, locus YOR136W, strain idh2, hits give low values", "result": 1.02}, {"measurement": "normalized growth", "setting": "S. cerevisiae deletion strains, locus YOR144C, strain elg1, hits give low values", "result": 1.02}, {"measurement": "normalized growth", "setting": "S. cerevisiae deletion strains, locus YOR184W, strain ser1, hits give low values", "result": 1.04}, {"measurement": "normalized growth", "setting": "S. cerevisiae deletion strains, locus YOR231W, strain MKK1, hits give low values", "result": 0.985}, {"measurement": "normalized growth", "setting": "S. cerevisiae deletion strains, locus YOR265W, strain rbl2, hits give low values", "result": 0.99}, {"measurement": "normalized growth", "setting": "S. cerevisiae deletion strains, locus YOR270C, strain vph1, hits give low values", "result": 0.888}, {"measurement": "normalized growth", "setting": "S. cerevisiae deletion strains, locus YOR290C, strain snf2, hits give low values", "result": 0.971}, {"measurement": "normalized growth", "setting": "S. cerevisiae deletion strains, locus YOR316C, strain cot1, hits give low values", "result": 1.02}, {"measurement": "normalized growth", "setting": "S. cerevisiae deletion strains, locus YPL051W, strain arl3, hits give low values", "result": 0.951}, {"measurement": "normalized growth", "setting": "S. cerevisiae deletion strains, locus YPL055C, strain LGE1, hits give low values", "result": "1.02 and 0.992"}, {"measurement": "normalized growth", "setting": "S. cerevisiae deletion strains, locus YPL078C, strain atp4, hits give low values", "result": 1.02}, {"measurement": "normalized growth", "setting": "S. cerevisiae deletion strains, locus YPL106C, strain sse1, hits give low values", "result": 0.982}, {"measurement": "normalized growth", "setting": "S. cerevisiae deletion strains, locus YPL240C, strain hsp82, hits give low values", "result": 0.987}, {"measurement": "normalized growth", "setting": "S. cerevisiae deletion strains, locus YPL241C, strain CIN2, hits give low values", "result": 1.01}, {"measurement": "normalized growth", "setting": "S. cerevisiae deletion strains, locus YPL256C, strain CLN2, hits give low values", "result": 0.995}, {"measurement": "normalized growth", "setting": "S. cerevisiae deletion strains, locus YPR119W, strain clb2, hits give low values", "result": 1.01}, {"measurement": "normalized growth", "setting": "S. cerevisiae deletion strains, locus YPR141C, strain kar3, hits give low values", "result": 1.01}, {"measurement": "normalized growth", "setting": "S. cerevisiae deletion strains, locus YPR163C, strain tif3, hits give low values", "result": 1.01}, {"measurement": "normalized growth", "setting": "S. cerevisiae deletion strains, locus YPR167C, strain met16, hits give low values", "result": 1.02}, {"measurement": "normalized growth", "setting": "S. cerevisiae deletion strains, strain wtn01, hits give low values", "result": 1.02}, {"measurement": "normalized growth", "setting": "S. cerevisiae strains, strain wild type, hits give low values", "result": 1.02}]}
